mHTT-CaM PPI inh = disrupts binding of mutant huntingtin to calmodulin | P42858 | AlphaScreen His-mHTT/GST-CaM binding, luminescence | inhibition, % at 15 µM | hit rate 3.6% among 190,000 | AID 1671202;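 also: 0% = both proteins with DMSO and 100% = one protein alone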
Pf apPOL block = Pf-apPOL DNA polymerase inhibition | Recombinant Pf-apPOL, molecular beacon fluorescence, 1.5 h | inhibition, % at 10 µM | hit rate 0.25% among 210,000
* = called active by the depositor. The sample as a whole holds a higher share of hits than the screen did. Rule as the data show it: active = inhibition above about 50%; inactive = the rest.

SMILES	mHTT-CaM PPI inh	Pf apPOL block
COc1ccc(-n2nc3c(c2NC(=O)c2cc(Cl)ccc2[N+](=O)[O-])CS(=O)(=O)C3)cc1	10	-9
CC(C)CCn1c(-c2ccc(N)cc2)nc2ccccc21	15	-7
CCOc1ccc2nc(SCc3ccc(C)cc3)[nH]c2c1	-14	-7
Cc1ccc2oc(C(=O)N3CCN(c4cccc(C(F)(F)F)c4)CC3)cc2n1	72*	-10
CC1CCCC(NC(=O)C(Cc2ccccc2)NS(=O)(=O)c2ccc(Cl)cc2)C1C (stereo unspecified)	-10	-1
COc1cccc(N2C=NS(=O)(=O)c3cccnc32)c1	-6	-2
O=C(Nc1ccc2c(N3CCOCC3)ncnc2c1)c1cccc(Cl)c1	88*	-11
CCN1C(=O)C(CC(C)C)NC12CCN(C(=O)c1ccccc1F)CC2 (stereo unspecified)	0	-3
CCc1nc(-c2ccccc2O)n(-c2ccccc2)n1	2	-8
COc1cc(OC)c(CNc2ccc(F)c(F)c2)cc1Br	10	8
CCOc1ccc(N2C(=O)CSC2c2cccc([N+](=O)[O-])c2)cc1 (stereo unspecified)	5	4
O=C(COc1ccc(F)cc1F)Nc1cccc(-c2ccc(N3CCOCC3)nn2)c1	-2	-1
CS(=O)(=O)c1ccc(Cc2nnc(NC(=O)CSc3ccc(Cl)cc3)o2)cc1	56*	-25
COc1ccc(S(=O)(=O)N2CCN(c3cccc(Cl)c3)CC2)cc1	-8	-16
c1nc(NCCN2CCOCC2)c2sc3nc(N4CCOCC4)c4c(c3c2n1)CCCC4	55*	0
COc1cccc(-c2nc(C3CCN(C(=O)c4ccc(Cl)cc4)CC3)no2)c1	62*	1
Cc1ccc2[nH]c3c(c2c1)CCCC3NC(N)=O (stereo unspecified)	30	-10
COc1ccc2cc(C(=O)N3CCc4c(c(C(=O)NCc5ccccc5)nn4C)C3)[nH]c2c1	37	-2
Cc1nnc(NC(=O)CCCOc2ccc(Cl)cc2)s1	-4	-2
Cc1cc(N)n(-c2ccc(F)cc2)n1	1	-5
Cc1ccc(NC(=O)c2cn(C)c(=O)c3ccccc23)c(Br)c1	10	-9
COc1cc(OC)c2c(-c3ccccc3)cc(=O)oc2c1C(CCN1CCCCC1)c1ccc(N(C)C)cc1 (stereo unspecified)	100*	-9
O=C1C=CC(=NS(=O)(=O)c2ccc(Cl)cc2)c2ccccc21	98*	-2
O=C(CSc1ccccn1)Nc1nc(-c2ccccc2)c(-c2ccccc2)o1	15	1
COc1ccc(C2CC(=O)C3=C(C2)Nc2ccccc2NC3c2ccc(Cl)c([N+](=O)[O-])c2)cc1 (stereo unspecified)	52*	-15
SMILES	mHTT-CaM PPI inh	Pf apPOL block
O=c1cc2oc3cc(O)c(O)cc3c(-c3ccccc3)c-2cc1O	69*	8
O=C(c1ccc(F)cc1)N1CCC(CCOc2ccccc2F)CC1	4	-3
O=C1c2ccccc2NC(c2ccc(Cl)cc2)N1Cc1ccccc1 (stereo unspecified)	-22	16
CC(=O)N1CCCC2(C1)Nc1ccccc1NC2=NCc1ccccc1 (stereo unspecified)	72*	1
COc1ccc(Cl)cc1NC(=O)Nc1ccc2nc(C)cc(OC)c2c1	97*	85*
COc1ccccc1C(=O)NC(C)c1nc2ccccc2n1Cc1ccccc1F (stereo unspecified)	55*	-1
O=C(Cc1nc(-c2ccccc2)n[nH]1)Nc1ccc(F)c(F)c1	-2	-3
Cc1ccc(S(=O)(=O)c2cc3c(=O)n4ccccc4nc3n(Cc3ccco3)c2=N)cc1	52*	2
COc1ccc(NC(=O)CSc2cccc3cccnc23)c([N+](=O)[O-])c1	28	-13
COc1ccc(C(=O)N2CCC(c3noc(-c4ccccc4C)n3)CC2)cc1	-2	2
Cc1nc(-c2ccccc2)nc2c1CC(=O)N2C(C)C	-8	2
COc1ccc2oc(C)c(C(=O)O)c2c1	0	3
CCc1ccc(C2(O)CC(C(F)(F)F)=NN2C(=O)c2cccc(Br)c2)cc1 (stereo unspecified)	4	-5
CCC(C)NC(=O)CSc1nc2n[nH]c(C)c2c(=N)n1-c1ccc(OC)cc1 (stereo unspecified)	48	-4
c1ccc(Nc2nc(-c3ccccn3)cs2)nc1	100*	0
Cc1ccccc1NC(=O)NCC1(CO)CC1	-15	11
CCc1ccc(N2C=C(C#N)S(=O)(=O)c3c(F)cccc32)cc1	2	-3
OC(COCC12CC3CC(CC(C3)C1)C2)CN1CCN(c2cccc(Cl)c2)CC1 (stereo unspecified)	99*	-3
CNC(=O)N1CCCN(C2CCN(Cc3ccc(F)cc3)C2=O)CC1 (stereo unspecified)	1	1
CN(CC12CCCC1N(C)C(=O)CC2)C(=O)c1cnccn1 (stereo unspecified)	-4	-1
COc1ccc(Cl)cc1NC(=O)N1CCn2cccc2C1Cc1ccccc1 (stereo unspecified)	62*	-2
O=C(NCc1ccc(F)c(Cl)c1)C1CCN(c2cncnc2N2CCCC2)CC1	90*	2
Cc1cc(C)c2c3c([nH]c2c1)CCC(NC(=O)C1CCCC1)C3 (stereo unspecified)	36	2
COc1cccc(/C=C2/C(=O)N(c3ccccc3)N=C2C)c1O	73*	-2
CC(=O)N(C)CC(=O)N1N=C(c2ccc(C)c(C)c2)CC1c1ccc(C)cc1 (stereo unspecified)	58*	-2
SMILES	mHTT-CaM PPI inh	Pf apPOL block
O=C(Nc1nc(-c2ccccn2)cs1)c1ccc([N+](=O)[O-])o1	74*	-55
CCOc1ccc(/C=C2\N=C(c3cccc(Br)c3)OC2=O)cc1	-1	2
C=CCc1c(C)nc2nc(SCc3cc(=O)n4ccc(Br)cc4n3)nn2c1C	28	-7
CC(=O)N1CCN(CC(=O)N2N=C(c3ccc(F)cc3)CC2c2ccccc2)CC1 (stereo unspecified)	35	-1
O=C(NCc1ccccc1Cl)c1ccc2c(c1)NC(=O)C(N1CCCC1)S2 (stereo unspecified)	6	-16
CCC(=O)NC(c1ccc(C)cc1)c1ccc2cccnc2c1O (stereo unspecified)	100*	0
COCCN=C1Nc2ccccc2NC12CCCN(C(=O)c1cc(OC)cc(OC)c1)C2 (stereo unspecified)	0	-2
Nc1nc(-c2ccc(-c3ccccc3)cc2)cs1	45	0
CCC1CN(C(=O)NCCC(C)C)c2ccccc2O1 (stereo unspecified)	-21	0

Compound activity as filed in PubChem BioAssay.
